From PubChem BioAssay AID894 (National Center for Advancing Translational Sciences (NCATS), 2007) come the findings set out here.

Each structure is given as a SMILES string. The whole screen tested about 150,000 compounds, of which about 6,500 (4.3%) were called active. Roughly 12% stayed inconclusive and do not appear here. Calls come from the whole dose curve; as a rule, active = well fitted inhibition curve with a large enough effect (not every such curve was filed as active); inconclusive = small, poorly fitted or top-dose-only effect, or another doubt; inactive = no such curve, though single readings can be large or run the other way. The entries come from a sample that favours actives as a whole.
% is set by controls: 0 for no effect and ±100 for the full control effect; potency is the fitted concentration of half-maximal effect.

15-hydroxyprostaglandin dehydrogenase [NAD(+)] (Homo sapiens), sequence (P15428 whole entry, looked up): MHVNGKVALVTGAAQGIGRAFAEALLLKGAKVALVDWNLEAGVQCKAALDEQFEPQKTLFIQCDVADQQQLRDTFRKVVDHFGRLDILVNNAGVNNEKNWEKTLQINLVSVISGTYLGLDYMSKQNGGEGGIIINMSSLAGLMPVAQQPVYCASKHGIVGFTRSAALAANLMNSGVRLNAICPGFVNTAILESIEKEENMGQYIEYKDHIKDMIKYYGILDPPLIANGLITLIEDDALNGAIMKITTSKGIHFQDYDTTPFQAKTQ

This test deals with 15-hydroxyprostaglandin dehydrogenase [NAD(+)] (Homo sapiens) (UniProt P15428). In words: qHTS Assay for Inhibitors of HPGD (15-Hydroxyprostaglandin Dehydrogenase). The following applies: purified HPGD, NADH fluorescence kinetic, PGE2 substrate; activity change, negative = inhibition: stronger effect = lower value. The procedure, abridged:
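20 nM HPGD preincubated 15 min at room temperature with compound in 50 mM Tris-HCl pH 8, 0.01% Tween 20. Started with 1 mM NAD+ and 30 uM prostaglandin E2; NADH fluorescence (360/450 nm) read 5 times over 30-s intervals, last minus first.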
For `COc1ccc(/C=C2\NC(=O)[C@@H]3Cc4ccccc4CN3C2=O)cc1`, the activity change, negative = inhibition is -5.55% (inactive).
Consider `O=C(CN1C2=NCCN2c2ccccc21)c1cccs1`, for which the activity change, negative = inhibition was -3.36% (inactive).
Regarding `CC(C)CNC(=S)Nc1ccc(F)cc1`, the activity change, negative = inhibition was -4.13% (inactive).
Consider `Nc1ccc(-c2sc(N)nc2-c2ccccc2)cc1`, for which the activity change, negative = inhibition was -11% (inactive).
Turning to `O=C(/C=C/c1cccc([N+](=O)[O-])c1)NCCSCc1ccco1`, the Potency was 25.1 µM (active).
`O=C(O)C1CCN(c2ncnc3ccc(-c4ccccc4C(F)(F)F)cc23)CC1`: the Potency was 1.26 µM (active).
For `COc1ccc(NS(=O)(=O)c2ccc(NC(C)=O)cc2)cc1OC`, the activity change, negative = inhibition was -1.98% (inactive).
On to `COc1ccc(OCc2ccc(-c3nc4ccccc4c(=O)n3N)o2)cc1`, for which the activity change, negative = inhibition is -2.6% (inactive).
With `Cc1ccccc1-n1nc(C)c2cc(C(=O)NC3CC3)sc21`, the Potency was 22.4 µM (active).
Consider `O=C1NC(c2ccc(-c3ccccc3[N+](=O)[O-])o2)C(C(=O)c2ccc(Cl)cc2)C(O)(C(F)(F)F)N1` (stereo unspecified), for which the activity change, negative = inhibition was -3.47% (inactive).
Same read-out and setting: next, `CC(C)OCCCNC(=O)c1cc(Sc2ccc(F)cc2)nc2ccccc12`: -12.9% (inactive).
Take `CCCCOc1ccc(C(=O)NCc2ccco2)cc1`: the Potency is 15.8 µM (active).
`COc1ccc(C(=O)COC(=O)c2ccc3ccccc3n2)cc1`: the activity change, negative = inhibition is -15.3% (inactive).
Take `Cc1nc2ccccc2c2oc(C(=O)NCC3CCCO3)cc12` (stereo unspecified): the activity change, negative = inhibition is -26% (inactive).
For `CCn1cc(/C=C2/SC(=S)NC2=O)c(C)n1`, the Potency is 17.8 µM (active).
For the molecule `Cn1nnc2cc(C(=O)NCCC3=CCCCC3)ccc21`, the activity change, negative = inhibition was -28.7% (inactive).
Consider `O=C(Cc1cccs1)N/N=C/c1ccc(OCc2ccccc2)cc1`, for which the activity change, negative = inhibition is -20.3% (inactive).
As to `Cc1ccc(S(=O)(=O)c2ccc(Cl)cc2)cc1S(=O)(=O)NC(C(=O)O)C(C)C` (stereo unspecified), the activity change, negative = inhibition was -5.59% (inactive).
Consider `COc1ccc(C(=O)CSc2n[nH]c(N)n2)cc1`, for which the activity change, negative = inhibition was -10.7% (inactive).
`COc1cc(/C=N/O)ccc1OCc1ccc([N+](=O)[O-])cc1`: the activity change, negative = inhibition was -3.26% (inactive).
Take `Cc1cc(SCC(=O)c2ccccc2)nc(SCC(=O)c2ccccc2)n1`: the Potency was 28.2 µM (active).
Regarding `CC(C)C1=CC2=CC[C@H]3[C@](C)(C(=O)O)CCC[C@]3(C)C2CC1` (stereo partly specified), the activity change, negative = inhibition was -6.95% (inactive).
Regarding `O=C(c1cccc2ccccc12)N1CCN(c2ccccc2F)CC1`, the activity change, negative = inhibition was -14.2% (inactive).
`CCCCC1N2CC3([N+](=O)[O-])CN1CC([N+](=O)[O-])(C2)C3(C)C` (stereo unspecified): the activity change, negative = inhibition was -8.6% (inactive).
Same read-out and setting: with `O=C(CN1C(=O)/C(=C\c2ccccc2F)SC1=S)Nc1nc2ccccc2s1` the figure was -21.2% (inactive); with `O=C(NN1C(=O)C2C3C=CC(O3)C2C1=O)c1ccncc1` (stereo unspecified), 2.88% (inactive).
Turning to `CCn1c(=O)cc(SCC(=O)NCc2ccc3c(c2)OCO3)c2ccccc21`, the activity change, negative = inhibition was -4.58% (inactive).
On to `CCN(C(=O)CSc1ncn[nH]1)c1cccc2ccccc12`, for which the activity change, negative = inhibition is -11.5% (inactive).
Regarding `C[N+]1(CC(O)COc2ccccc2)CCN(C(=O)c2ccc([N+](=O)[O-])cc2)CC1` (stereo unspecified), the activity change, negative = inhibition was -8.27% (inactive).
Regarding `COCC(C)n1c(C)cc(C(=O)CSc2cc(C)c3ccccc3n2)c1C` (stereo unspecified), the activity change, negative = inhibition is -10.7% (inactive).
With `COc1ccc(NS(=O)(=O)c2ccc(NC(=S)NC(=O)CC(C)C)cc2)cc1`, the activity change, negative = inhibition was -14.4% (inactive).
With `Cc1cc(SCC(=O)NCCN2C(=O)CSC2=O)nc2ccccc12`, the activity change, negative = inhibition is -24.5% (inactive).
As for `O=C(CSCc1ccc(Cl)cc1)N1CCCCC1`, the Potency is 15.8 µM (active).
Consider `CCOC(=O)CSC1=C(C#N)C(c2sccc2C)CC(=O)N1` (stereo unspecified), for which the activity change, negative = inhibition was -3.48% (inactive).
Consider `CS(=O)(=O)N(Cc1ccccc1)c1ccc(C(=O)NN=C2CCCCCC2)cc1`, for which the activity change, negative = inhibition was -5.89% (inactive).
For `Cc1ccc(C(=O)c2c(NC(=O)c3ccccc3)sc(C)c2C)cc1`, the Potency was 14.1 µM (active).
On to `COc1ccc(/C=C(\C#N)C(=O)NCCCn2ccnc2)cc1`, for which the activity change, negative = inhibition was -18.4% (inactive).
For `COc1ccc(C(=O)Nc2ccc3nc(N4CCCCC4)cc(C)c3c2)cc1OC`, the activity change, negative = inhibition is -27.2% (inactive).
For the molecule `O=C(CCc1nc2ccccc2c(=O)[nH]1)OCC(=O)c1cccc(Cl)c1`, the activity change, negative = inhibition was -9.26% (inactive).
For the molecule `COc1ccc(-c2nc(CS(=O)CC(=O)N3CCc4ccccc4C3)c(C)o2)cc1` (stereo unspecified), the activity change, negative = inhibition is -23.2% (inactive).
Take `C/C=C(\C)C(=O)O[C@H]1CC(C)=C2C(=O)C=C(C)C2[C@@H]2OC(=O)[C@@](C)(OC(=O)C=C(C)C)C21` (stereo partly specified): the activity change, negative = inhibition was -7.62% (inactive).
In the case of `CC(=O)Nc1cccc(/C(C)=N/NC(=O)c2ccccc2Cl)c1`, the activity change, negative = inhibition is -5.88% (inactive).
On to `FC(F)(F)Oc1ccc(NC(=S)NCc2ccccc2)cc1`, for which the activity change, negative = inhibition is -11.2% (inactive).
As for `Cc1c(NC(=O)Nc2ccccc2)cccc1[N+](=O)[O-]`, the activity change, negative = inhibition is -4.65% (inactive).
As for `Cc1cccc(Cn2c(SCCO)nc3c2c(=O)n(C)c(=O)n3C)c1`, the activity change, negative = inhibition was -7.66% (inactive).
As to `N#Cc1cccc(CS(=O)(=O)c2nnnn2-c2cc(C(F)(F)F)cc(C(F)(F)F)c2)c1`, the activity change, negative = inhibition is -8.91% (inactive).
Still for that read-out and setting: with `COC(=O)c1ccc(NC(=O)CSc2nnc(CNc3ccc(OC)cc3)n2C)cc1` the figure was -6.05% (inactive).
With `COC(=O)c1cc(C(=O)CSc2nc(C)cc(C)n2)ccc1O`, the Potency is 17.8 µM (active).
As to `CCC(=O)Nc1c(C)n[nH]c1C`, the activity change, negative = inhibition is -8.91% (inactive).
Consider `COc1ccc(C)cc1NC(=O)C(Sc1ccccc1)c1ccccc1` (stereo unspecified), for which the activity change, negative = inhibition is -3.19% (inactive).
For `COc1cc(NC(=O)Nc2ccc(C)cc2)cc([N+](=O)[O-])c1`, the activity change, negative = inhibition was -10.2% (inactive).
Still for that read-out and setting: next, `Cc1ccsc1/C=N/n1c(=S)[nH]nc(C)c1=O`: -6.69% (inactive); `O=C(NC1CC1)c1cccc(Br)c1`: -26.7% (inactive); `O=S(=O)(NCCSc1ccccn1)c1ccc(Cl)cc1`: -1.01% (inactive).
As to `Cc1cc(=O)[nH]c(SCc2cc(Cl)ccc2OC(F)F)n1`, the Potency was 14.1 µM (active).
Consider `COc1cc(Cl)c(C)cc1NC(=O)[C@@H]1CCCN1C(=O)c1cccs1`, for which the activity change, negative = inhibition is -4.97% (inactive).
For the molecule `CCCCCCC(=O)N(O)C1CC(=O)N(c2ccccc2)C1=O` (stereo unspecified), the Potency was 15.8 µM (active).
On to `Cc1ccc(C(=O)OCc2nc(N)nc(Nc3ccccc3C)n2)cc1`, for which the activity change, negative = inhibition was -0.25% (inactive).
Consider `Cn1c(NC(=O)c2ccc3c(c2)OCO3)cc(=O)n(C)c1=O`, for which the activity change, negative = inhibition was -14.1% (inactive).
`Cc1ccc(C(=O)Nc2c(C#N)c(C)c(C)n2Cc2ccccc2)cc1`: the activity change, negative = inhibition is -7.72% (inactive).
With `COc1ccc(S(=O)(=O)Nc2ccc3oc(C)c(C(C)=O)c3c2)cc1`, the activity change, negative = inhibition is -11.3% (inactive).
Turning to `CCOc1cc(/C=N/NC(=O)OC)ccc1OCCSc1ccc(Cl)cc1`, the activity change, negative = inhibition was -11.7% (inactive).
`Cc1nn(Cc2ccccc2)c(Cl)c1C(=O)OC1CCOC1=O` (stereo unspecified): the Potency was 15.8 µM (active).
Regarding `CC(C)(C)C1CCC(=NNC(=O)c2ccc(Br)o2)CC1` (stereo unspecified), the activity change, negative = inhibition is -11.4% (inactive).
In the case of `CCC(C)NC(=O)CCCc1ccccc1` (stereo unspecified), the activity change, negative = inhibition is -18.7% (inactive).
Take `CSC1=N/C(=C\c2ccc3c(c2)OCO3)C(=O)S1`: the activity change, negative = inhibition is -15.7% (inactive).
On the same count and under the same terms, next, `CCOC(=O)/C=C/C(=O)OCC(=O)NC(c1ccccc1)c1ccccc1`: -29.7% (inactive).
On to `O=C(Nn1c(SCc2ccc([N+](=O)[O-])cc2)nc2ccccc2c1=O)c1ccc(F)cc1`, for which the activity change, negative = inhibition was -26.2% (inactive).
Regarding `CCOC(=O)C1=C(C)Nc2sc(C(=O)c3ccc(Br)cc3)c(N)c2C1c1ccc(C(=O)OC)cc1` (stereo unspecified), the activity change, negative = inhibition was -7.23% (inactive).
Consider `CC(C)NS(=O)(=O)c1ccc(OCC(=O)Nc2ccc3c(c2)OCCO3)cc1`, for which the activity change, negative = inhibition is 0.139% (inactive).
In the case of `Cn1c(-c2sc3cc(C(F)(F)F)cnc3c2-c2ccccc2)n[nH]c1=S`, the Potency is 31.6 µM (active).
On to `NS(=O)(=O)c1ccc(CCNC(=O)Nc2ccc(Cl)cc2)cc1`, for which the activity change, negative = inhibition is -8.27% (inactive).
For the molecule `S=C(NCCc1ccccc1)NCc1ccccc1Cl`, the activity change, negative = inhibition was -18.9% (inactive).
For the molecule `O=C(c1cc(-c2cccc(O)c2)on1)N1CCc2ccccc2C1`, the Potency is 25.1 µM (active).
Regarding `CC(Sc1nnc2c(n1)C1CCC2(C)C1(C)C)C(=O)Nc1ccccc1` (stereo unspecified), the activity change, negative = inhibition is -10.3% (inactive).
Consider `CN(C)CCSc1nc(N)c2c3c(sc2n1)COC(C)(C)C3`, for which the activity change, negative = inhibition was -15.6% (inactive).
For `O=C(CSc1nc(-c2ccco2)cc(C(F)(F)F)n1)N1CCc2ccccc2C1`, the Potency is 2.24 µM (active).
`CSCc1ccc(C(=O)Nc2cc(C)cc(C)c2)cc1`: the activity change, negative = inhibition was -12.7% (inactive).
`N#Cc1ccsc1NC(=O)CN1CCCCC1`: the activity change, negative = inhibition was -11.5% (inactive).
Take `Cc1c(O)c(Br)c(C)c(O)c1Br` (tested in a mixture with another compound): the Potency is 0.891 µM (active).
As to `Cc1ccc(C(C)NC(=O)Cn2nc(C)c([N+](=O)[O-])c2C)cc1` (stereo unspecified), the activity change, negative = inhibition was -5.59% (inactive).
Consider `Cc1ccc(C(=O)N2CCN(C(=O)N3CCOCC3)CC2)cc1`, for which the activity change, negative = inhibition is 3.86% (inactive).
On to `COc1ccc(-c2nc3c(c4c2C[C@H](c2ccccc2)OC4)CN(S(=O)(=O)c2c(C)noc2C)CC3)c(C)c1`, for which the activity change, negative = inhibition was -1.95% (inactive).
Take `Cc1ccc(S(=O)(=O)Nc2ccc3ncccc3c2)cc1`: the activity change, negative = inhibition is -6.64% (inactive).
With `CC1CCCN(CCOCCOc2ccccc2-c2ccccc2)C1` (stereo unspecified), the activity change, negative = inhibition is -3.59% (inactive).
Consider `Cc1ccc(C(=O)CNc2ccc(F)cc2)cc1`, for which the activity change, negative = inhibition is -25.3% (inactive).
